In ChEMBL document CHEMBL4513216, “Probing the Open Global Health Chemical Diversity Library for Multistage-Active Starting Points for Next-Generation Antimalarials” (ACS Infect Dis, 2020):
In all, about 65,000 compounds went through this assay and about 2,100 (3.2%) showed an effect of 50% or more. The median lay at about -52%. For the sample, strong results were picked, then their nearest neighbours and some compounds at random.

Tested on: Plasmodium falciparum
Experiment: Screen against P. falciparum Asexual Blood Stage (ABS), at 5uM
Assay type: functional, Dd2
Conditions: tested at 5 uM

SMILES	INHIBITION [%]
c1cc(CNCCc2cn3ccccc3n2)c2c(c1)OCCCO2	-57.2
CCN1CCN(S(=O)(=O)c2cc(C)c(Cl)cc2C)CC1	19.7
O=C(NCCNc1cc(N2CCCC2)cnn1)Nc1ccccc1F	-93.6
CN(C)c1nc(N)nc(CN2CCCC2c2ccsc2)n1 (stereo not given)	26.9
Cn1cc(Cl)cc1C(=O)N1CCCN(Cc2cccs2)CC1	-60.9
COCC(=O)N1CCN(Cc2cccnc2)c2ncccc2C1	-53.1
CC(O)CN1CCC(CNCc2ccccc2OC(F)(F)F)CC1 (stereo not given)	67.7
CN1CCCC1CCn1ccnc1-c1ccc2ccccc2n1 (stereo not given)	56.5
COc1ccccc1C1(CNc2snc(Cl)c2C#N)CCOCC1	27
CCc1nc(CN2CCCN(c3nn4cc(C)nc4s3)CC2)no1	-69
c1cnc(N2CC3(CCN(C4CCOCC4)CC3)c3ccccc32)nc1	64
Cc1cc(C(=O)N2CCCC(N3CCCCCC3)C2)nn1C(C)(C)C (stereo not given)	55.5
CN1CCC2(C=C(C(=O)N(C)C)c3ccccc32)CC1	61.5
CN(C)CCOCc1nnc2n1CCN(Cc1ccc(F)cc1)CC2	-137
CCN1CCN(C)C(=O)C12CCN(Cc1cccc(C)c1)CC2	41.8
COc1cccc(CN2CCN(c3ccc4nncn4n3)C(C)C2)c1 (stereo not given)	-39.5
CC[C@H](C)[C@H](NC(=O)c1ccc(-n2cnnn2)cc1)C(=O)OC	-18.7
CCS(=O)(=O)CC(=O)NC(c1ccccc1)C1CCCC1 (stereo not given)	-30
Cc1cccc(C(C(=O)NCCn2cccc2)N(C)C)c1 (stereo not given)	42.5
CCCC1CCCN(C(=O)Nc2ccc(F)c(C(N)=O)c2)CC1 (stereo not given)	-46
Cc1ccc(C(C(=O)NCCc2nc(C)cc(C)n2)N(C)C)cc1 (stereo not given)	-102
NCC1CN(C(=O)c2cccc(-n3cccn3)c2)CCO1 (stereo not given)	-21.2
O=C1N(Cc2cccc(F)c2F)CCCC1(O)CNC1CCCC1 (stereo not given)	60.2
Cc1csc(N2CCCN(C(=O)C3(C#N)CCCCC3)CC2)n1	-43.4
CNS(=O)(=O)c1cccc(C(C)NCc2ccccc2)c1 (stereo not given)	59.4

SMILES	INHIBITION [%]
NC1CCC(Nc2nccc(CCC(F)(F)F)n2)CC1 (stereo not given)	50.3
COc1ccc2[nH]c3c(c2c1)CN(c1cc(NCCO)nc(N)n1)CC3	-52.4
Fc1cccc(-n2ccc(CN3CCCC3Cn3cccn3)n2)c1 (stereo not given)	4.96
CCN1CCN(C(=O)c2cc(NC(=O)c3ccccc3)n(C)n2)CC1	-98
Cc1nnc2n1CCN(CCS(=O)(=O)c1ccc(Cl)cc1)C2	-194
COCC(=O)N[C@@H]1CN(Cc2ccc3c(c2)OCCO3)C[C@H]1O	-66.5
Cc1ccc(CN2Cc3nccn3CC(CN(C)C)C2)s1 (stereo not given)	-47.7
O=C1C(NCc2nnc3n2CCCC3)CCN1c1ccccc1Cl (stereo not given)	-35.2
O=C1CNc2ncnc(N3CCN(c4ccccc4F)CC3)c2N1	-21.3
CNc1cc2c(nn1)CCN(C(=O)c1cc(C)n(C3CC3)c1C)C2	-66.6
Cn1ccnc1CN1CCC2(COCCN(S(=O)(=O)C3CC3)C2)C1 (stereo not given)	-106
CCCNC(c1cccnc1)c1ccc(F)c(C)c1 (stereo not given)	57.9
O=C(C1CCC2(CCN(c3nncs3)CC2)CO1)N1CCCC1 (stereo not given)	13.3
c1cnn(CC2CCCCN2Cc2cn3ccsc3n2)c1 (stereo not given)	-19.1
COCCN(C)C[C@H]1C[C@H](CO)CN(C(=O)c2ccc(=O)n(C)c2)C1	-100
Fc1ccc(CNCC2Cn3nncc3CO2)cc1 (stereo not given)	-21.1
CCCc1cncnc1N1CCC(NCc2ccc(O)cc2)CC1	50.2
Cn1ncc2c(N[C@H]3CCCC[C@@H]3O)nc(C(C)(C)C)nc21	-65.3
CC(C)(C)c1cc(CN2C[C@H]3CC[C@@H](C2)N(Cc2ccccn2)C3)n[nH]1	47.7
Cc1nn(C)c(Cl)c1C1CCCN1CC(=O)NCc1ccco1 (stereo not given)	-24.5
CC(C)c1nccc(CN2CCCC(O)(CN3CCCC3)C2)n1 (stereo not given)	-69.7
CC(C)CC(C)NCc1cccnc1N1CCOCC1 (stereo not given)	60.8
Cc1cnc(C(=O)N2CCC3(CC2)CN(c2ccccn2)CCO3)cn1	-79.7
Cc1ccc(NC2CCN(C(=O)c3ccc(Cl)o3)CC2)nn1	-6.11
Cc1occc1C(=O)N1CC[C@H]2C[C@@H](c3nnc(C4CC4)o3)O[C@@H]2C1	-11.7

SMILES	INHIBITION [%]
Cc1ccsc1CN1C[C@@H]2COC[C@]2(CNC(=O)c2ccco2)C1	21.9
COCCN1CCN(Cc2c(C)noc2C)Cc2ccc(C)nc21	-54
CCn1ncc2c1CCCC2NCc1cccc2c1OCO2 (stereo not given)	-116
Cc1cc(C2CCCN(C(=O)COc3cccc(F)c3)C2)n[nH]1 (stereo not given)	-49.4
COc1ccc(CCN(C)C2CCCN(Cc3noc(C)n3)C2)cc1 (stereo not given)	60.6
Cn1cc(C[C@H]2[C@H](N3CCOCC3)CCN2c2ncc(F)cn2)cn1	-63.8
O=C(N1CCCC1)N1CCC2(CCCN(CCOc3ccccc3)C2)C1 (stereo not given)	-1.79
Cc1ccc(NC2CCN(C(=O)c3sccc3C3CC3)CC2)nn1	-28.9
O=C(CCSC1CCc2ccccc2NC1=O)NCCCO (stereo not given)	-7.35
Oc1cc(CCC2CCCCN2)cc(-c2cccnc2)c1 (stereo not given)	69
CN(C)CC(=O)N1C[C@@H]2CC[C@H](Oc3ccccc3)[C@@H]2C1	61.8
CC(C)(C)NC(=O)Cn1c(=O)n(Cc2ccco2)c2ncccc21	-56.2
Cc1cccc(CN(Cc2ccccn2)Cc2ncc(C(C)(C)C)o2)c1	60.4
CN(Cc1noc(C2CC2)n1)C1CCN(Cc2cccc(F)c2F)C1 (stereo not given)	26.6
Cc1nc(C)n(CC2CCCN(CC(=O)Nc3cc(C)on3)C2)n1 (stereo not given)	3.79
OC(c1ccccc1)C1CCN(Cc2csc(-c3ncccn3)n2)CC1 (stereo not given)	-49.1
CC(C)N(C)C(=O)c1ccc(CNc2ccncc2Cl)cc1	24.6
CCc1cnc(N2C[C@@H]3C[C@H](C(=O)NCC(C)C)[C@H](C2)O3)nc1	-47.5
CCc1ccc(S(=O)(=O)N2CCN(CCn3ccnc3)CC2)cc1	-45.4
CN1CCC(c2cncc(-c3cccc(Cl)c3)n2)CC1	54.5
COc1cccc(CN2CCCCC2c2n[nH]cc2-c2cc(C)no2)c1 (stereo not given)	35.3
O=C(NC1CCNCC1)C1(N2CCCCC2)Cc2ccccc2C1	62.9
COc1ncccc1CNC1CCc2c(ccc(=O)n2C)C1 (stereo not given)	-74.3
O=C(c1cnco1)N1CCC(Cc2cccc3ncccc23)CC1	-2.05
CNCCCNc1nc(C2CCCC2)nc2c1cnn2C	-38.7

SMILES	INHIBITION [%]
CN(C)C(=O)NCc1ncn2c1CN(Cc1cccs1)CCC2	-61.4
COc1ccc(C[C@H]2CNCC[C@H]2OC)cc1	58
COc1ncccc1CN1C[C@@H]2COC[C@]2(COc2cccnc2)C1	-33.8
Cc1nc(CN2CCCC(CCc3c(F)cccc3F)C2)c[nH]1 (stereo not given)	43.1
CCc1nc(CC(=O)N2CCn3c(C)nnc3C2)cs1	-18.3
O=S(=O)(NCCc1ccccc1F)N1CCOCC1	-122
CCn1ccnc1CN1CCCN(C(=O)COC2CCCCC2)CC1	-84.3
c1ccc(Oc2ccc(CNCC3CNc4ccnn4C3)cn2)cc1 (stereo not given)	-12.8
CCOC(=O)CNC(=O)NCc1cccn1Cc1ccccc1F	-158
c1cn(-c2ccc(N3CCC(NC4CC4)CC3)cc2)cn1	18.4
Cc1oc(-c2cc(F)cc(F)c2)nc1CN1C[C@@H](C)NC[C@@H]1C	60.1
CC(C)c1nccn1-c1cccc(C2CCCN(S(=O)(=O)N(C)C)C2)n1 (stereo not given)	-73.6
CCCc1ccc2oc(C(=O)N3CCCN(C)CC3)c(C)c2c1	-22.2
C[C@@H](CO)NC(=O)c1ccc2nc(NS(C)(=O)=O)sc2c1	-104
CC(C)NC(=O)N1CCc2onc(C(=O)NCCN(C)C)c2C1	-13.1
COc1cc(OC)cc(C(=O)Nc2ncnc3c2CCC3)c1	-80.8
Cn1cc(N2CC3(CCN(C(=O)c4cccn4C)CC3)OCC2=O)cn1	-94.7
FC(F)(F)c1nc(NC2CCCCC2)c2ccccc2n1	-10.5
c1cnc(NC2COC3(CCN(Cc4ccoc4)CC3)C2)nc1 (stereo not given)	-27.7
CCN(CC)CCn1cnc(-c2ccccc2)c1-c1cnc(C)s1	54.2
Cc1nc(CN2CCCN(C(=O)c3cccnc3O)CC2)cs1	49.4
Cc1cc2ccccc2n1CCC(=O)N1CCC2(CC1)CNC(=O)C2	-33.5
O=S(=O)(c1cccc(Cl)c1)N1CCCC(Cn2cncn2)C1 (stereo not given)	-36.3
CSc1ccc(CNC(c2ccc(F)cc2)c2nccn2C)cc1 (stereo not given)	-107
Cc1nccn1CC1CCCN1S(=O)(=O)Cc1cccc(F)c1 (stereo not given)	-54
